Assay results taken from PubChem BioAssay (EPA / NIEHS).
Active and inactive are the calls of the source. How the source made its calls: active means hit-call score of the fitted dose curve at least 0.9, where 1 is the maximum; inactive means score below 0.9.

Legend:
[1] = molecular target: Bile acid receptor (Homo sapiens) (UniProt Q96RI1); test: ATG_IR1_CIS: Attagene CIS-FACTORIAL HepG2 Assay for human Nuclear Receptor Subfamily 1 Group H Member 4 (NR1H4), IR1 submotif (AID 2282946); conditions: IR1 reporter transcription, actives raise or lower the signal
Sequence of Bile acid receptor (Homo sapiens) (Q96RI1 whole entry, looked up): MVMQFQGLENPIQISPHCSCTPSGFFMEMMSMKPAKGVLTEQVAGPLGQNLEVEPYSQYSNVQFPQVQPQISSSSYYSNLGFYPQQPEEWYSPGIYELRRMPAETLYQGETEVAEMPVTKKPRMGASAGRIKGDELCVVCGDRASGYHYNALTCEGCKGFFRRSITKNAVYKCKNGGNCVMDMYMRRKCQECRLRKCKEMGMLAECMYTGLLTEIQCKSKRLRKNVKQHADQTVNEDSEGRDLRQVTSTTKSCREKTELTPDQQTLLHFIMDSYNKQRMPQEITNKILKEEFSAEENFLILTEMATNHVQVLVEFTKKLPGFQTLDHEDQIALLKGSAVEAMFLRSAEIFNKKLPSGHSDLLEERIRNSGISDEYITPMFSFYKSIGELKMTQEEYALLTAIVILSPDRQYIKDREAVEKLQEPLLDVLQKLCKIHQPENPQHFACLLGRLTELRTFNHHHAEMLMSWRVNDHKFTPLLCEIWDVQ
Method in brief: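 HepG2 cells transiently transfected with multiple cis-promoter-driven reporter units to measure endogenous transcription factor activity; 24 h exposure. Reporter mRNA read by RT-PCR, FAM labelling, HpaI digestion and capillary electrophoresis. Bidirectional fit versus DMSO.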

[2] = ATG_GRE_CIS: Attagene CIS-FACTORIAL HepG2 Assay for human Glucocorticoid Response Elements (GRE) (AID 2282947); conditions: HepG2 GRE cis-reporter, Attagene multiplex mRNA; actives raise or lower the signal
Method in brief: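 Transiently transfected HepG2 cells carrying GRE cis-reporter units (endogenous TF activity) dosed 24 h; reporter mRNA quantified by RT-PCR, 6-FAM labelling, HpaI digestion and capillary electrophoresis. Bidirectional fit versus DMSO baseline.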

[3] = ATG_ISRE_CIS: Attagene CIS-FACTORIAL HepG2 Assay for human Interferon Regulatory Factor 1 (IRF1) binding to an Interferon-Stimulated Response Element (ISRE) (AID 2282948); conditions: HepG2 ISRE cis-reporter (Attagene), mRNA transcription readout; actives raise or lower the signal
Method in brief: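 Transfected HepG2 (multiple reporter transcription units, cis elements) dosed 24 h. RNA → oligo(dT) RT → PCR → 6-FAM primer extension → HpaI → CE. DMSO = negative control/baseline.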

[4] = ATG_M_06_CIS: Attagene CIS-FACTORIAL HepG2 Assay for M06 Transcription Factor (Internal Marker) (AID 2282950); conditions: HepG2 Attagene CIS-FACTORIAL M06 internal marker reporter; actives raise or lower the signal
Method in brief: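 Fluorescence-labelled RT-PCR products from cis-promoter reporter units, cut with HpaI and resolved by capillary electrophoresis, give the signal. Cells are human HepG2, dosed for 24 h. Serves as background control, fitted relative to DMSO.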

[5] = molecular target: Hypoxia-inducible factor 1-alpha (Homo sapiens) (UniProt Q16665); test: ATG_HIF1a_CIS: Attagene CIS-FACTORIAL HepG2 Assay for human Hypoxia Inducible Factor 1 (HIF1A) (AID 2282951); conditions: HepG2 Attagene cis-factorial HIF1a reporter transcription; actives raise or lower the signal
Sequence of Hypoxia-inducible factor 1-alpha (Homo sapiens) (Q16665 whole entry, looked up): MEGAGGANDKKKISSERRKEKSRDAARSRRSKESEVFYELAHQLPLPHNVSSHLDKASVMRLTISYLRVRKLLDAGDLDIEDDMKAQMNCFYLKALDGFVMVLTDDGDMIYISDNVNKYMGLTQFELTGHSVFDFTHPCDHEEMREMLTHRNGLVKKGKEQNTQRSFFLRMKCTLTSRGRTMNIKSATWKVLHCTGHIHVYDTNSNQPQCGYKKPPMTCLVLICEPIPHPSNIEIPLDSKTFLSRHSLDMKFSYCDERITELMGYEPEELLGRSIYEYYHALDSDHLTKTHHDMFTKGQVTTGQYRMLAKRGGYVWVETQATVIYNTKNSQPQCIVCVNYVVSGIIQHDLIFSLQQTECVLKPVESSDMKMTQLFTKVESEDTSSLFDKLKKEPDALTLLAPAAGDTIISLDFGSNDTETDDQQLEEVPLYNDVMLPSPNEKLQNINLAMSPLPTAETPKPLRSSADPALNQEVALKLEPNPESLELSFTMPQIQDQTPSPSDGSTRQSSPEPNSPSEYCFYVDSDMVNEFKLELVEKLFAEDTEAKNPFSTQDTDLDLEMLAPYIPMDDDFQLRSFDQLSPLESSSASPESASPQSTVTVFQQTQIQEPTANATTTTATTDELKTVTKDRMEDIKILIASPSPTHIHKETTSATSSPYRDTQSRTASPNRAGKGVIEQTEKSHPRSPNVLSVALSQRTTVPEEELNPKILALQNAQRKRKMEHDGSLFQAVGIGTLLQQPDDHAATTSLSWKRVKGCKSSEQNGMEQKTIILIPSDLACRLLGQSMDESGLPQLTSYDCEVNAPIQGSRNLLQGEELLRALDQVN
Method in brief: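 After 24 h chemical exposure of reporter-transfected HepG2 cells, reporter cDNA was PCR-amplified, labelled by 6-FAM primer extension (2 min 95 C, 20 s 68 C, 10 min 72 C), HpaI-cut (2 h, 37 C) and analysed by CE.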

[6] = ATG_MRE_CIS: Attagene CIS-FACTORIAL HepG2 Assay for human Metal Responsive Element (MRE) (AID 2282954); conditions: HepG2 MRE cis-reporter transcription, Attagene multiplex; actives raise or lower the signal
Method in brief: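 HepG2 cells transiently transfected with cis-element-driven reporter units; mRNA measured 24 h after dosing. Reporter transcripts quantified by RT-PCR, FAM labelling, HpaI digestion and capillary electrophoresis; bidirectional fit versus DMSO.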

[7] = ATG_PBREM_CIS: Attagene CIS-FACTORIAL HepG2 Assay for human Phenobarbital-responsive Enhancer Module (PBREM) (AID 2282955); conditions: HepG2 PBREM cis-reporter, Attagene multiplexed transcription; actives raise or lower the signal
Method in brief: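 Measures endogenous factor action on a phenobarbital-responsive enhancer module. HepG2 transiently carrying cis reporters, 24 h treatment, mRNA read-out by RT-PCR plus capillary electrophoresis.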

[8] = molecular target: Paired box protein Pax-6 (Homo sapiens) (UniProt P26367); test: ATG_Pax6_CIS: Attagene CIS-FACTORIAL HepG2 Assay for human Paired Box 6 (PAX6) (AID 2282956); conditions: HepG2 CIS-FACTORIAL PAX6 reporter transcription, RNA readout; actives raise or lower the signal
Sequence of Paired box protein Pax-6 (Homo sapiens) (P26367 whole entry, looked up): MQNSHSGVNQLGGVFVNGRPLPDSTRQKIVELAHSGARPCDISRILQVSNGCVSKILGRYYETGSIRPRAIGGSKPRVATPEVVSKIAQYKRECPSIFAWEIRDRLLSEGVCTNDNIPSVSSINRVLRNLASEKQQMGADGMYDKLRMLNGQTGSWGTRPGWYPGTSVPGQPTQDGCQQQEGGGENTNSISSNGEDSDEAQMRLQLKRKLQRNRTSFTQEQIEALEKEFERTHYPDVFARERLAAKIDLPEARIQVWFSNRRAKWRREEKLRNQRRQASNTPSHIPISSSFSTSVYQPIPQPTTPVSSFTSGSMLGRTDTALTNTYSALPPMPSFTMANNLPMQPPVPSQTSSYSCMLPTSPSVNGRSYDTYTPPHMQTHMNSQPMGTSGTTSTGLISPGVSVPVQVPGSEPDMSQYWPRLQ
Method in brief: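 Transient MRTU transfection of HepG2 → compound exposure 24 h → TriZol RNA, oligo(dT) RT → PCR, 6-FAM primer extension, HpaI cut → capillary electrophoresis; activity fitted both directions against DMSO.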

[9] = ATG_PXRE_CIS: Attagene CIS-FACTORIAL HepG2 Assay for human Pregnane X Receptor Element (PXRE) (AID 2282957); conditions: HepG2 Attagene CIS-FACTORIAL PXRE reporter, mRNA; actives raise or lower the signal
Method in brief: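 Transfect HepG2 with MRTUs (cis promoter elements); dose chemical, incubate 24 h; isolate RNA, RT with oligo(dT), PCR, 6-FAM label, HpaI cut, CE. Gain/loss fit vs DMSO.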

[10] = ATG_PPRE_CIS: Attagene CIS-FACTORIAL HepG2 Assay for human Peroxisome Proliferator-activated Response Element (PPRE) (AID 2282958); conditions: HepG2 PPRE cis-element reporter, Attagene transcription factor profiling; actives raise or lower the signal
Method in brief: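 PPRE activity in HepG2: transient cis-reporter transfection, 24 h compound incubation, reporter mRNA by RT-PCR and CE fluorescence; gain/loss fitted against DMSO.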

[11] = ATG_RORE_CIS: Attagene CIS-FACTORIAL HepG2 Assay for human RAR-related Orphan Receptor Element (RORE) (AID 2282959); conditions: HepG2 Attagene cis-factorial RORE reporter, mRNA; actives raise or lower the signal
Method in brief: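 A 24-hour exposure of transfected HepG2 hepatoma cells precedes RNA isolation and reporter RT-PCR. Labeled products are digested with HpaI and resolved by capillary electrophoresis, with gain or loss of signal scored relative to DMSO.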

[12] = ATG_Sox_CIS: Attagene CIS-FACTORIAL HepG2 Assay for human SRY-box transcription factor (SOX) (AID 2282960); conditions: HepG2 Attagene cis-factorial SOX reporter, mRNA; actives raise or lower the signal
Method in brief: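 HepG2, cis reporter units, 24 h exposure. Reporter mRNA: RT-PCR → FAM labelling → HpaI → CE fluorescence. Bidirectional fit vs DMSO.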

[13] = molecular target: Transcription factor Sp1 (Homo sapiens) (UniProt P08047); test: ATG_Sp1_CIS: Attagene CIS-FACTORIAL HepG2 Assay for human Specificity Protein 1 (Sp1) (AID 2282961); conditions: HepG2 Sp1 cis-reporter transcription, actives raise or lower the signal
Sequence of Transcription factor Sp1 (Homo sapiens) (P08047 whole entry, looked up, the tested form may be a part): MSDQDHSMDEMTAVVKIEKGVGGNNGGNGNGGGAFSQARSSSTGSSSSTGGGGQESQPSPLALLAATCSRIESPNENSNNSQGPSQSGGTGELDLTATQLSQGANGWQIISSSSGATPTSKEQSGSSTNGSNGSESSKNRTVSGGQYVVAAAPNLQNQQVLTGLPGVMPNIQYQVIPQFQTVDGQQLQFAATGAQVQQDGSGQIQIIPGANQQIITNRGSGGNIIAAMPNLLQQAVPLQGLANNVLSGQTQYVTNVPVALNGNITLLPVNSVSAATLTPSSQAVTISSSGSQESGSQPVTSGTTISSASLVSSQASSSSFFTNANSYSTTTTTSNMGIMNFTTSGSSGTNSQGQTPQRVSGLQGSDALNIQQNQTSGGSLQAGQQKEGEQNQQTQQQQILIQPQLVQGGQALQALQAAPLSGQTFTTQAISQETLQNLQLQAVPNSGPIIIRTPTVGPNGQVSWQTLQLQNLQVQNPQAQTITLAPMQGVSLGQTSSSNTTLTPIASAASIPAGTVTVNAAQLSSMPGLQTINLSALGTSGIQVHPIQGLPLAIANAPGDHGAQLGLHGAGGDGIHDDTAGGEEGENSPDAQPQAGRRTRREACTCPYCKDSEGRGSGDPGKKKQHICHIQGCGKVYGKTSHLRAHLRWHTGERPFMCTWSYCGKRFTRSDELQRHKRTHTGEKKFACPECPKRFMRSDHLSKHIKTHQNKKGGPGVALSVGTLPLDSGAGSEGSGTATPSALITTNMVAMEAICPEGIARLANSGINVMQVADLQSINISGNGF
Method in brief: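 Liver-derived HepG2 cells, cis-element reporter library, 24 h treatment; RNA isolated, cDNA amplified with reporter-specific primers, FAM-labeled fragments sized on capillary analyzer. DMSO baseline, bidirectional curve fit.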

[14] = ATG_SREBP_CIS: Attagene CIS-FACTORIAL HepG2 Assay for human Sterol Regulatory Element Binding (SREBP) (AID 2282962); conditions: HepG2 Attagene cis-factorial SREBP reporter, mRNA; actives raise or lower the signal
Method in brief: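 Transfected HepG2 (cis-regulated reporter library, endogenous TFs) → compound 24 h → total RNA → oligo(dT) RT → reporter-specific PCR → FAM primer extension, HpaI cut → CE fluorescence. Fit bidirectional vs DMSO.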

[15] = molecular target: Signal transducer and activator of transcription 3 (Homo sapiens) (UniProt P40763); test: ATG_STAT3_CIS: Attagene CIS-FACTORIAL HepG2 Assay for human Signal Transducer and Activator of Transcription 3 (STAT3) (AID 2282963); conditions: HepG2, Attagene cis-factorial STAT3 reporter transcription; actives raise or lower the signal
Sequence of Signal transducer and activator of transcription 3 (Homo sapiens) (P40763 whole entry, looked up): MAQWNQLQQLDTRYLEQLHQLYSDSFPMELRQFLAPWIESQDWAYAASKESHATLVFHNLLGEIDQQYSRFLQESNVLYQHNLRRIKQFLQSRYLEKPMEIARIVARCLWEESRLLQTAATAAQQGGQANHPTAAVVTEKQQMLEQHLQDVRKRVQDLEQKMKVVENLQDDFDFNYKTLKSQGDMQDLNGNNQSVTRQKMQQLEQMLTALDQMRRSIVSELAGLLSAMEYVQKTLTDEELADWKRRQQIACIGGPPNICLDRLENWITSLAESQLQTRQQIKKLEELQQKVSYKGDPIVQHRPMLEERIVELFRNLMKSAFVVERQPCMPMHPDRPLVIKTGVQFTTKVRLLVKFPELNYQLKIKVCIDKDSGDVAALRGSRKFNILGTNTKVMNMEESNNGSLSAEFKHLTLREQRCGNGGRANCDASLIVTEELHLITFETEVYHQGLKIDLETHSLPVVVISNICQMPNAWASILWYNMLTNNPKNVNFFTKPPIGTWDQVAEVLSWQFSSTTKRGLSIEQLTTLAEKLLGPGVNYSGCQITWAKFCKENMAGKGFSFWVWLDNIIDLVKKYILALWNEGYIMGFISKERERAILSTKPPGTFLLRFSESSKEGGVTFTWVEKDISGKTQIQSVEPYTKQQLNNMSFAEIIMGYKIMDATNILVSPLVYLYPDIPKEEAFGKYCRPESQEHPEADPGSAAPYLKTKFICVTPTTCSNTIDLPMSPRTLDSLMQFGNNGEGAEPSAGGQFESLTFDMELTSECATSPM
Method in brief: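 HepG2 cells transiently transfected with multiple cis-element-driven reporter units report endogenous transcription factor activity. After 24 h compound exposure, reporter mRNA is measured by RT-PCR, 6-FAM labelling, HpaI digestion and capillary electrophoresis. Fitted bidirectionally versus DMSO.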

[16] = ATG_TA_CIS: Attagene CIS-FACTORIAL HepG2 Assay for human TA Basal Promoter (AID 2282964); conditions: HepG2 Attagene CIS-factorial TA basal promoter reporter; actives raise or lower the signal
Method in brief: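 Multiplexed mRNA reporter assay, HepG2, 24 h. Reporter cDNA amplified, 6-FAM primer-extended, HpaI-cut, CE-sized; DMSO = negative control and baseline.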

[17] = ATG_TCF_b_cat_CIS: Attagene CIS-FACTORIAL HepG2 Assay for human T-Cell-Factor with beta-catenin (TCF/b-cat) (AID 2282965); conditions: HepG2 TCF/beta-catenin cis-reporter transcription, actives raise or lower the signal
Method in brief: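 HepG2 cells transiently transfected with cis-promoter-driven multiplexed reporter units; reporter mRNA measured 24 h after dosing by RT-PCR, FAM labelling, HpaI digestion and capillary electrophoresis. Bidirectional fitting relative to DMSO baseline.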

[18] = ATG_M_32_CIS: Attagene CIS-FACTORIAL HepG2 Assay for M32 Transcription Factor (Internal Marker) (AID 2282949); conditions: HepG2 Attagene cis-factorial M32 reporter, mRNA; actives raise or lower the signal;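 further: background control marker of the multiplexed CIS panel rather than a real target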
Method in brief: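 HepG2 cells transiently transfected with multiplexed cis-regulated reporter units, dosed 24 h. Reporter mRNA quantified by RT-PCR, 6-FAM labelling, HpaI digestion and capillary electrophoresis; bidirectional fit vs DMSO.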

[19] = molecular target: Hepatocyte nuclear factor 6 (Homo sapiens) (UniProt Q9UBC0); test: ATG_HNF6_CIS: Attagene CIS-FACTORIAL HepG2 Assay for human Hepatocyte Nuclear Factor 6 (HNF6) (AID 2282952); conditions: HepG2 Attagene cis-factorial HNF6 reporter transcription; actives raise or lower the signal
Sequence of Hepatocyte nuclear factor 6 (Homo sapiens) (Q9UBC0 whole entry, looked up): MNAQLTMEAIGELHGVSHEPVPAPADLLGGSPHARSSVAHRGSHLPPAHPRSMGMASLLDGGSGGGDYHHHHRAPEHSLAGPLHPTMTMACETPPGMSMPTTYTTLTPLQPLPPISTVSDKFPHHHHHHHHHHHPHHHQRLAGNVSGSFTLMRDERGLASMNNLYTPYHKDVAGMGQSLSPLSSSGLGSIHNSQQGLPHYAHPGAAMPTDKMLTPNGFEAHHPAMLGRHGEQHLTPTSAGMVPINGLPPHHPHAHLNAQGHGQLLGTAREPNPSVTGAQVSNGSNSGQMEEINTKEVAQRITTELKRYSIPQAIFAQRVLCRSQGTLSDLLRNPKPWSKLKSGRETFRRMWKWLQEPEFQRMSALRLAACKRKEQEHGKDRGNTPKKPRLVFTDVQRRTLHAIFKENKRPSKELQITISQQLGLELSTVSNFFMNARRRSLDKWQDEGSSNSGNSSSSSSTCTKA
Method in brief: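 HepG2, transient MRTU transfection (cis promoters); 24 h chemical exposure; total RNA → oligo(dT) RT → PCR → 6-FAM labelling → HpaI cut → CE; bidirectional fit vs DMSO.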

[20] = molecular target: Heat shock factor protein 1 (Homo sapiens) (UniProt Q00613); test: ATG_HSE_CIS: Attagene CIS-FACTORIAL HepG2 Assay for human Heat Shock Transcription Factor 1 (HSE) (AID 2282953); conditions: HepG2 HSE cis-reporter, Attagene RNA transcription; actives raise or lower the signal
Sequence of Heat shock factor protein 1 (Homo sapiens) (Q00613 whole entry, looked up): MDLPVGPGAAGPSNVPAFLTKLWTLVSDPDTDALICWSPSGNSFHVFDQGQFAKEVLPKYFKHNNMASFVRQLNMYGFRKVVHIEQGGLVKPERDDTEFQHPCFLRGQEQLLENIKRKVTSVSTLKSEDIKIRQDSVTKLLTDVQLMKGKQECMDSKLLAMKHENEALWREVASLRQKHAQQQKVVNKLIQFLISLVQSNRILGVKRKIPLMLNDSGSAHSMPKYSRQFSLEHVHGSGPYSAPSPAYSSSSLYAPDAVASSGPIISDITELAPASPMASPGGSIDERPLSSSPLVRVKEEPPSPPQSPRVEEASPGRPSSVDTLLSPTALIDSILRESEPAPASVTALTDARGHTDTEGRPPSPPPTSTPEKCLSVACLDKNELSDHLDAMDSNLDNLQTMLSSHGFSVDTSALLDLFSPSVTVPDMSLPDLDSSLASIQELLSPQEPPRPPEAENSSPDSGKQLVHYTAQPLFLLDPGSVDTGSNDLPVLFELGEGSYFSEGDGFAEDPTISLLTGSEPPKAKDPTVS
Method in brief: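 After a 24 h incubation with test chemical, transfected HepG2 cells were harvested for RNA; reporter transcripts were measured by RT-PCR and capillary electrophoresis. Values reflect gain or loss of signal relative to DMSO.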

Measured: AC50

C=CC(=O)OCCn1c(=O)n(CCOC(=O)C=C)c(=O)n(CCOC(=O)C=C)c1=O
active: [1] 24.4 µM | [2] 33.4 µM | [3] 13 µM | [5] 16.8 µM | [6] 9.48 µM | [8] 15.7 µM | [13] 8.63 µM | [15] 27 µM | [17] 9.02 µM
inactive: [4] | [7] | [9] | [10] | [11] | [12] | [14] | [16]

CNC(=O)Oc1ccc2c(c1)[C@]1(C)CCN(C)[C@@H]1N2C
active: [9] 38 µM
inactive: [1] | [2] | [3] | [18] | [4] | [19] | [20] | [6] | [7] | [8] | [10] | [11] | [12] | [13] | [14] | [15] | [16] | [17]

CN(C)CCOCCN(C)C
inactive: [1] | [2] | [3] | [18] | [4] | [5] | [20] | [6] | [7] | [8] | [9] | [10] | [11] | [12] | [13] | [14] | [15] | [16] | [17]

CC(C)=CCC[C@H](C)CC=O
active: [9] 45.3 µM
inactive: [1] | [2] | [3] | [18] | [4] | [19] | [6] | [8] | [11] | [13] | [14] | [15] | [16] | [17]

CC(=O)C(C)=O
inactive: [2] | [3] | [18] | [4] | [19] | [20] | [6] | [7] | [8] | [10] | [11] | [13] | [14] | [15] | [16] | [17]
active: [1] 28.8 µM | [9] 26.5 µM

CCCCNC(=O)NS(=O)(=O)c1ccc(C)cc1
inactive: [1] | [2] | [3] | [4] | [19] | [20] | [6] | [8] | [10] | [13] | [14] | [15] | [16] | [17]

O=Cc1ccc(Cl)c([N+](=O)[O-])c1
inactive: [2] | [18] | [4] | [10] | [15] | [16]
active: [1] 63.7 µM | [3] 149 µM | [5] 139 µM | [20] 142 µM | [6] 142 µM | [8] 91.2 µM | [9] 67.5 µM | [12] 109 µM | [13] 146 µM | [14] 137 µM | [17] 65.1 µM
